# Only some compounds are listed: those with a hit (about 3.4% of all), similar ones and a draw of the others.
# FBW7 act = FBW7 E3 ligase activators, primary screen, biochemical, AlphaScreen, human | F-box/WD repeat-containing protein 7 (Homo sapiens), Q969H0 | normalized activity (activation), % at 26.1 µM | AlphaScreen FBW7–phospho-cyclin E peptide binding, activator screen | hit rate 0.13% among 650,000; in the data active means normalized activity above about 1.9%;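 further: purified mutant Fbw7 with reduced substrate affinity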
# MITF inh = MITF inhibitors, primary screen, biochemical, AlphaScreen, human; Microphthalmia-associated transcription factor (Homo sapiens), O75030; AlphaScreen MITF homodimerization, bead proximity signal; inhibition, % at 2.6 µM; hit rate 0.91% among 650,000; AID 1259374, 2018; in the data active means inhibition above about 50%;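 further: 0% = vehicle wells with protein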
# GPR151 activ = activators of human GPR151, primary screen, cell-based, PathHunter beta-arrestin, luminescence; G-protein coupled receptor 151 (Homo sapiens), Q8TDV0; PathHunter beta-arrestin GPR151 cells; activation, % at 11.2 µM; hit rate 1% among 650,000; AID 1508602, 2020; in the data active means activation above about 4.9%;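 further: 0% = median of compound wells and 100% = cells with positive control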
# Target sequence (Q8TDV0 whole entry, looked up): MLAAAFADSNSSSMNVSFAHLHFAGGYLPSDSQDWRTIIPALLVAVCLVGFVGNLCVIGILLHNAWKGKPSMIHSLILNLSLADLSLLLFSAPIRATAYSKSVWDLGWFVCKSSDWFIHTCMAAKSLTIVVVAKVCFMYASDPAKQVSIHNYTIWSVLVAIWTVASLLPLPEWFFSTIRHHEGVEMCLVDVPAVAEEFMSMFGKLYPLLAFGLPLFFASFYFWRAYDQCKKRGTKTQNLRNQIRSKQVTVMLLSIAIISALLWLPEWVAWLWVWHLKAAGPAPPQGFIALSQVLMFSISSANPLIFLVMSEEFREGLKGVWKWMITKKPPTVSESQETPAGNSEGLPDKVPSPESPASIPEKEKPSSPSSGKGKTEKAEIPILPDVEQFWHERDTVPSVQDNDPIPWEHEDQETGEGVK
# TEAD-YAP block = TEAD-YAP interaction inhibition, primary screen, TEAD-YAP interaction inhibitor project, luminescence, HEK-TIYL cells; TEAD-Gal4/YAP UAS-luciferase luminescence; inhibition, % at 9.12 µM; hit rate 1.4% among 640,000; AID 1259422, 2018; in the data active means inhibition above about 32%;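 further: 0% = median of test compound wells and 100% = reference inhibitor wells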
# GPR151 confirm = GPR151 activators, triplicate retest, confirmation, cell-based, PathHunter beta-arrestin, luminescence; shares compounds with GPR151 activ; GPR151 PathHunter beta-arrestin cells, 90 min; % of EA-reagent control over plate median; activation, % at 11.2 µM; 6,700 tested, under 10 active; AID 1508609, 2020;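 active means mean percent activation across replicates above the confirmation screen cutoff of 4.91%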
# GPR119 counter = GPR119 activators in beta-arrestin cells, counter-screen for GPR151 activator project, cell-based, PathHunter beta-arrestin, luminescence, triplicate. shares compounds with GPR151 activ. 90 min; 0 = compound-well median, 100 = enzyme-acceptor control. AID 1508611, 2020. hit rate 0.3% among 6,700. activation, % at 11.2 µM;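 active means mean percent activation in the counterscreen above 29.09%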;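 further: counterscreen on off-target GPR119 to flag nonselective hits from the GPR151 activator screen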
# * hit, by the source's call; . = no result given; ! = a repeat was not active.
SMILES,FBW7 act,MITF inh,GPR151 activ,TEAD-YAP block,GPR151 confirm,GPR119 counter
COc1cccc(CN[C@H]2C[C@H]3C(=O)N[C@H]([C@H](C)O)C(=O)N3C2)c1,0.1,-8.4,-1.5,6.4,.,.
Cc1c(C(=O)N2CCCC(C)C2)sc2ncn(Cc3ccccc3F)c(=O)c12 (configuration not stated),-0.1,-2.6,-0.6,-1.3,.,.
CCCCOC(=O)C1=C(C)NC(=O)NC1c1cc(OC)ccc1OC (configuration not stated),0.1,4.7,1.1,6.7,.,.
CC(C)(C)CN1CCNC(=O)C1CC(=O)N1CCC(Cc2ccccc2)CC1 (configuration not stated),0.0,-14.2,0.8,6.7,.,.
O=[N+]([O-])c1ccc(C(c2nnnn2-c2cccc(Cl)c2)N2CCCCC2)cc1 (configuration not stated),-0.1,1.3,2.2,1.1,.,.
O=C(COc1ccc(Cl)cc1)NCc1cc(-c2cccs2)on1,0.3,-1.2,5.2*,10.7,-1.3,-14.1
Cc1ccc2[nH]c(C)c(Br)c(=O)c2c1,0.0,-12.5,-0.8,6.8,.,.
COC(CNC(=O)c1cc(Sc2ccc(C)cc2)nc2ccccc12)OC,-0.1,5.5,-0.6,4.6,.,.
C/C(=N\NC(=O)c1cccc(Cl)c1)C1CC1,0.1,18.6,8.9*,-53.9,1.6,13.8
O=C(CN(CC1CCCO1)C(=O)CCC(=O)Nc1ccccn1)NCC1CCCO1 (configuration not stated),-0.1,-7.0,5.0*,1.6,0.7,5.1
Cc1ccccc1OCC(=O)Nc1ccc(Cl)c(-c2nc3ccccc3s2)c1,-0.1,-7.1,6.4*,-2.6,0.6,19.9
O=C(C1CC(=O)N(c2ccccc2)C1)N1CCN(C(c2ccccc2)c2ccccc2)CC1 (configuration not stated),-0.1,-0.2,1.5,-3.5,.,.
COc1ccc(S(=O)(=O)NCc2cccnc2)c2ccccc12,1.0,9.9,-0.3,0.9,.,.
O=C(/C=C/c1ccc(OCc2ccccc2)cc1)NCc1ccco1,-0.1,3.0,8.0*,13.7,0.2,0.4
N/C(=N\S(=O)(=O)c1ccc(Cl)cc1)c1ccccc1,0.2,11.2,3.5,8.3,.,.
Cc1ccc(Cn2nnc3c(=O)n(CC(=O)c4ccc(Cl)cc4)cnc32)cc1,0.0,-21.9,0.3,3.0,.,.
Cc1cc(Nc2ccc(Oc3ccccc3)cc2)nc(NCCCN2CCCC2=O)n1,0.0,4.8,6.8*,14.8,-0.9,2.6
CCOC(=O)c1ccc2c(c1)C1C=CCC1C(c1ccc(Cl)cc1)N2 (configuration not stated),0.2,11.9,-1.4,9.5,.,.
CCC(C(=O)Nc1ccc(F)cc1)n1c2ccccc2c2nc(=O)cc(C)n21 (configuration not stated),0.0,11.4,5.3*,4.8,-0.5,0.4
Cc1cnc(C(=O)OCC(=O)c2cc(C)n(CCc3ccc(F)cc3)c2C)cn1,-0.1,1.8,8.1*,-0.2,1.1,8.0
c1cncc(C(c2nnnn2C2CCCCC2)N2CCN3CCCC3C2)c1 (configuration not stated),-0.1,4.6,-1.2,-17.8,.,.
N#CCC(=O)NCCOc1ccccc1,0.1,10.9,8.6*,4.5,0.6,1.2
O=C(O)COc1ccc(Br)cc1CO,0.0,-1.7,0.8,-0.6,.,.
Cc1ccc(-n2ncc3c(SCC(=O)Nc4ccc(C(N)=O)cc4)ncnc32)c(C)c1,0.2,3.2,5.3*,8.1,1.4,0.2
C=CCNC(=O)C1CCN(S(=O)(=O)c2ccc(Br)cc2)CC1,0.1,-3.4,5.7*,8.1,0.6,-3.9
CC(CC(=O)N1CCN(c2ccc(F)cc2)CC1)c1ccccc1 (configuration not stated),0.0,0.0,11.2*,2.6,0.0,2.9
CC(C)(C)NC(=O)Cn1cc(S(=O)(=O)Cc2ccccc2)c2ccccc21,0.0,0.7,8.3*,-10.6,0.3,-2.7

# Bioassay records as filed in PubChem BioAssay.
